Test [1] can be described thus: Cellular viability qHTS for adrenocortical cancer (ACC) cell line SW-13 (AID 1963989).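 For activity (max response): cells grown in serum-free medium with ITS supplement; % is set by controls: 0 for no effect and ±100 for the full control effect.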 Note: nearly all actives have a fitted effect of over 65% in size. The conditions noted are these: SW-13 ACC cells viability, CellTiter-Glo, 48 h; activity (max response): active compounds read low. Put shortly: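 48 h treatment, SW-13 in ITS/DMEM serum-free; doses up to 46 uM; readout CellTiter-Glo luminescence; curve fit four-parameter logistic.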
(In general: qHTS replaces the single test concentration by a dilution series.)

Test [2] can be described thus: Cellular viability qHTS for adrenocortical cancer (ACC) cell line NCI-H295R (AID 1963990). Note: nearly all actives have a fitted effect of over 60% in size. The method in brief:
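Compound titrations (up to 46 uM final) are applied to NCI-H295R cultures for 48 h at 37C. Viable cell number is estimated by CellTiter-Glo signal, normalised to DMSO and doxorubicin controls.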

Values joined by “and” are separate entries in the source; they are usually repeats but may differ in a detail not shown here. Identical values can stand only once. Inconclusive results are not listed. Values without a mark were called inactive. Active and inactive are the calls of the source. Calls come from the whole dose curve; as a rule, active = well fitted cell-killing curve with a large enough effect; inconclusive = small, poorly fitted or top-dose-only effect; inactive = flat fitted curve, though single readings scatter.
Potency is the fitted concentration of half-maximal effect.

As to `Nc1c(Cl)c(Cl)c(Cl)c(Cl)c1Cl`, the activity (max response) in test [1] was -9.89%. For the same compound, the Potency entry in test [2] is “inactive”.

Regarding `O=C1NCN(c2ccccc2)C12CCN(CC1COc3ccccc3O1)CC2` (configuration not stated), the activity (max response) in test [1] is -9.54%. Further, the Potency entry in test [2] was “inactive”.

Take `CC(=O)[C@H]1CC[C@H]2[C@@H]3CC[C@H]4C[C@H](O)CC[C@]4(C)[C@H]3C(=O)C[C@]12C`: the activity (max response) in test [1] was 0.908%. Also, the Potency entry in test [2] was “inactive”.

For the compound `Nc1ccc(N)cc1`, in test [1], the activity (max response) is 5.64%. Besides, the Potency entry in test [2] is “inactive”.

In the case of `Nc1ccc([As](=O)(O)O)cc1`, the activity (max response) in test [1] was 13.3%. Besides, the Potency entry in test [2] is “inactive”.

With `CNCC(=O)c1ccc(O)c(O)c1`, in test [1], the activity (max response) is 2.58%. In addition, the Potency entry in test [2] was “inactive”.

With `CC(=O)[O][Hg][c]1ccccc1`, the Potency in test [1] was 1.3 µM (active); in test [2] it was 1.46 µM (active).

For the compound `CCOC(C(=O)OCCN(C)C)(c1ccccc1)c1ccccc1`, the activity (max response) in test [1] was -0.322%. The Potency result in test [2] is “inactive”.

Regarding `CN1C(=O)CN=C(c2ccccc2)c2cc(Cl)ccc21`, the activity (max response) in test [1] is 0.469%. Moreover, the Potency entry in test [2] was “inactive”.

On to `CC(C)=CCN1CC[C@@]2(C)c3cc(O)ccc3C[C@@H]1[C@@H]2C`, for which the Potency is 39.8 µM (active) in test [1] and 31.6 µM (active) in test [2].

For `O=C(CBr)N1CC([N+](=O)[O-])([N+](=O)[O-])C1`, in test [1], the activity (max response) was 7.48%. Moreover, the Potency entry in test [2] is “inactive”.

Turning to `c1cc2ccc3cccc4ccc(c1)c2c34`, the activity (max response) in test [1] is -9.29%. Further, in test [2], the Potency result is “inactive”.

As for `COc1ccc2c(C(=O)c3ccc(Cl)cc3)c(C)n(CC(=O)O)c2c1`, the activity (max response) in test [1] was 8.1%. In addition, in test [2], the Potency result was “inactive”.

With `C[C@H]1[C@H](O)[C@@H](C)/C=C/C=C/CC/C=C/C=C/C=C/C=C/[C@H](O[C@@H]2O[C@H](C)[C@@H](O)[C@H](N)[C@@H]2O)C[C@@H]2O[C@](O)(C[C@@H](O)[C@H](O)CC[C@@H](O)C[C@@H](O)C[C@@H](O)CC(=O)O[C@H]1C)C[C@H](O)[C@H]2C(=O)O`, in test [1], the activity (max response) is -20.1%. Also, the Potency entry in test [2] is “inactive”.

`CC(C)c1c(CN(C)C(C)Cc2ccccc2)n(C)n(-c2ccccc2)c1=O` (configuration not stated): the activity (max response) in test [1] was 5.24%. In addition, in test [2], the Potency result is “inactive”.

`CC(C)[C@]12O[C@H]1[C@@H]1O[C@@]13[C@@]1(C)CCC4=C(COC4=O)[C@@H]1C[C@@H]1O[C@@]13C2=O`: the Potency was 0.141 µM (active) in test [1] and 0.631 µM (active) in test [2].

For `COc1cc(C)[nH]c(=O)c1CNC(=O)c1c(C)n([C@H](C)C2CCN(CC(F)(F)F)CC2)c2ccccc12`, the activity (max response) in test [1] is 8.69%. Also, the Potency entry in test [2] was “inactive”.

Take `CC(Cc1ccc2c(c1)OCO2)NO` (configuration not stated): the activity (max response) in test [1] is -5.75%. Moreover, in test [2], the Potency entry is “inactive”.

Take `CCN(CCO)CCn1c(Cc2ccccc2)nc2c1c(=O)n(C)c(=O)n2C`: in test [1], the activity (max response) was 7.74%. For the same compound, the Potency result in test [2] is “inactive”.

With `CC#C[C@]1(O)CC[C@H]2[C@@H]3C[C@H](C)C4=CC(=O)CC[C@]4(C)[C@H]3CC[C@@]21C`, in test [2], the Potency is 8.2 µM (active).

In the case of `C[C@]12CCC(=O)C(O)=C1CC[C@@H]1[C@@H]2CC[C@]2(C)C(=O)CC[C@@H]12`, the activity (max response) in test [1] was 4.45% and 4.46%. Moreover, the Potency result in test [2] was “inactive”.

Turning to `CS(=O)(=O)c1ccc(C(=O)C2C(=O)CCCC2=O)c([N+](=O)[O-])c1`, the activity (max response) in test [1] is -0.0273%. In test [2], the Potency result was “inactive”.

For the compound `CCCCC/C=C\C/C=C\C/C=C\C/C=C\CCCC(=O)NCC(=O)O`, the Potency entry in test [2] is “inactive”.

For the compound `C=CC[C@]1(O)CC[C@H]2[C@@H]3CCC4=CC(=O)CCC4=C3C=C[C@@]21C`, the Potency entry in test [2] is “inactive”.

For the compound `CC[C@@H](CO)NC(=O)[C@@H]1C=C2c3cccc4c3c(cn4C)C[C@H]2N(C)C1`, the activity (max response) in test [1] is -2.39%. In addition, the Potency entry in test [2] was “inactive”.

`CCCC1CCCCN1` (configuration not stated): the activity (max response) in test [1] is 12.1%. Also, the Potency entry in test [2] was “inactive”.

As for `O=C1NCN(c2ccccc2)C12CCN(CCCOc1ccc(F)cc1)CC2`, in test [2], the Potency result was “inactive”.

In the case of `Cc1c(Cl)c(=O)oc2cc(OP(=O)(OCCCl)OCCCl)ccc12`, the activity (max response) in test [1] is -15.3%. Also, the Potency entry in test [2] is “inactive”.

`COC(=O)[C@]12CCC(C)(C)C[C@H]1[C@H]1C(=O)C=C3[C@@]4(C)C=C(C#N)C(=O)C(C)(C)[C@@H]4CC[C@@]3(C)[C@]1(C)CC2`: the results for the Potency in test [1] and in test [2] were 6.31 µM (active) and 3.98 µM (active), respectively.

`CC(=O)N1N=C(c2ccc(N)cc2)c2cc3c(cc2C[C@H]1C)OCO3`: the activity (max response) in test [1] is -25.9%. For the same compound, the Potency entry in test [2] was “inactive”.

Take `O=c1c(C2CC(c3ccc(-c4ccc(Br)cc4)cc3)Cc3ccccc32)c(O)sc2ccccc12` (configuration not stated): the Potency in test [1] was 5.8 µM (active); in test [2], 7.31 µM (active).

For `O=c1[nH]c2ccccc2n1C1CCN(CCCC(c2ccc(F)cc2)c2ccc(F)cc2)CC1`, the Potency in test [2] is 23.1 µM (active).

Consider `CC(C)(NC(=O)O[C@@H]1CN2CCC1CC2)c1csc(-c2ccc(F)cc2)n1`, for which the Potency result in test [2] is “inactive”.

With `COc1ccc2[nH]cc(CCN(C(C)C)C(C)C)c2c1`, in test [1], the activity (max response) is -8.69%. Besides, the Potency result in test [2] is “inactive”.

Values taken from PubChem BioAssay (NCATS).
